9 compounds from PubChem BioAssay can be followed below.

A short description of experiment [1]: viability loss in pontine glioma line – cell-based, SU-DIPG-XVII, MIPE5.0, CellTiter-Glo, qHTS, dose response (AID 1347060).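 For AC50: cells exposed to compound for 48 hours before viability readout.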 Particulars: CellTiter-Glo ATP luminescence. For orientation: ATP-based viability assays read luminescence as a measure of living cells.
Experiment [2] is described as follows: viability loss in pontine glioma line – cell-based, SU-DIPG-XXV, MIPE5.0, CellTiter-Glo, qHTS, dose response (AID 1347065).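 Note: cells exposed to compound for 48 hours before ATP readout.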 Conditions: CellTiter-Glo ATP luminescence.
Experiment [3] is described as follows: viability loss in pontine glioma line – cell-based, SU-DIPG-XIII, MIPE5.0, CellTiter-Glo, qHTS, dose response (AID 1347064; cut-off not given, nearly all actives have AC50 up to about 23 µM;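 for AC50: cells exposed to compound for 48 hours before the viability read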). Conditions: CellTiter-Glo ATP luminescence.
A short description of experiment [4]: growth inhibition of DIPG cells – cell-based, MIPE5.0 library, qHTS (AID 1347068; cut-off not given, nearly all actives have IC50 up to about 30 µM;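 for IC50: cells exposed to compound for 48 hours before viability readout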). Particulars: SU-DIPG-XXV viability.
Experiment [5] in a line: viability loss with induced miR-34 in A549 – imaging, A549 dox-inducible miR-34, nuclei and caspase counts, primary screen (AID 1347080;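 active = compounds whose cell count with miR-34 switched on is under 0.7 times the count with it off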). Particulars: A549 miR-34 inducible, Hoechst nuclei count, 48 h.
Experiment [6] is described as follows: MELAS cybrid and Rieske KO viability enhancers – cell-based, MELAS cybrids, Rieske KO mouse fibroblasts, CellTiter-Glo, primary screen (AID 1508586;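 active = mean z-score across replicates of 1.96 or higher in either the MELAS or the Rieske mutant cell line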;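 note: z relative to plate mean and SD of compound and empty wells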). Particulars: low glucose.
Experiment [7] in a line: JHH-DIPG-1 glioma cell viability, MIPE5.0 library, CellTiter-Glo luminescence, qHTS (AID 1347067).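 Note: cells exposed to compound for 48 hours before readout.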 Conditions: JHH-DIPG-1 glioma viability, CellTiter-Glo ATP luminescence.
The mark [8] stands for this setting: stronger effect = lower value, cell number ratio, induced over uninduced.
Setting [9] is: measured here: relative caspase fold change +Dox/-Dox.
[10] abbreviates: measured here: total cells with miR-34 induction, stronger effect = lower value.
Setting [11] is: measured here: total cells without miR-34 induction.
[12] abbreviates: MELAS cybrid survival, CellTiter-Glo 48 h, stronger effect = higher value.
Setting [13] is: Rieske KO mouse fibroblast survival, CellTiter-Glo 72 h.

Records with an inconclusive call do not appear. Activity calls are given as the source filed them. Unless noted, no cut-off is given here; in the data, nearly all actives have AC50 up to about 26 µM.

Broadly, the AC50 is the midpoint of the concentration-response curve, whichever way the signal moves. For `COc1ccc(Cl)c(Nc2nc3ccccc3nc2NS(=O)(=O)c2cccc(NC(=O)C(C)(C)N)c2)c1`, the results for the concentration at half-maximal activity (AC50) in experiment [1] and in experiment [2] were 14.8 µM (active) and 10.5 µM (active), respectively.

As to `Cc1noc(-c2ccc(-c3ccc(C4(C(=O)O)CC4)cc3)cc2)c1NC(=O)O[C@H](C)c1ccccc1`, the AC50 in experiment [1] and in experiment [2] was 23.5 µM (active) each time.

Turning to `COc1ncc(Nc2ncc(C(C)N3CCN(S(C)(=O)=O)CC3)cc2-c2nc(C)nc(N)n2)cc1F` (stereo not drawn), the AC50 in experiment [1] is 0.934 µM (active); in experiment [2], 0.235 µM (active).

In general, IC50 refers to the concentration at which inhibition is half-maximal. `Cn1cnc(-c2cc3nccc(Oc4ccc(NC(=S)NC(=O)Cc5ccccc5)cc4F)c3s2)c1`: the half-maximal activity concentration (AC50) in experiment [1] is 16.6 µM (active); in experiment [3], 18.6 µM (active). The half-maximal inhibitory concentration (IC50) in experiment [4] is 4.17 µM (active). Besides, the fold change in experiment [5] (setting [8]) is 0.83 (inactive); in experiment [5] (setting [9]), 1.19. For the same compound, the cell count is 3930 in experiment [5] (setting [10]) and 4730 in experiment [5] (setting [11]). Further, the values for the z-score in experiment [6] (setting [12]) and in experiment [6] (setting [13]) were -0.555 (inactive) and -0.0569, respectively.

In the case of `COc1ccc2c(c1)[C@]1(C[C@H]1c1ccc3c(/C=C/c4ccc(CN5C[C@@H](C)O[C@@H](C)C5)cc4)n[nH]c3c1)C(=O)N2`, the concentration at half-maximal activity (AC50) in experiment [1] is 4.17 µM (active); in experiment [2] it was 0.0417 µM (active).

For the compound `Nc1n[n+]([O-])c2ccccc2[n+]1[O-]`, the result in experiment [1], in experiment [3] and in experiment [4] was inactive.

In the case of `O=C(Nc1cccc(C(F)(F)F)c1)Nc1cc(S(=O)(=O)NC2CC2)ccc1-c1ccsc1`, the compound was classed as inactive in experiment [1], in experiment [3], in experiment [7] and in experiment [4]. For the same compound, the fold change in experiment [5] (setting [8]) was 0.892 (inactive); in experiment [5] (setting [9]) it was 0.311. In addition, the cell count came to 6420 in experiment [5] (setting [10]) and 7200 in experiment [5] (setting [11]). The z-score in experiment [6] (setting [12]) is -0.374 (inactive); in experiment [6] (setting [13]) it was -0.851.

On to `COc1cc(C)[nH]c(=O)c1CN1CCc2c(Cl)cc([C@H](OC)C3COC3)c(Cl)c2C1=O`, for which the result in experiment [1], in experiment [3], in experiment [7] and in experiment [4] was inactive.

In the case of `C[C@H]1CN(C2COC2)CCN1c1ccc(Nc2cc(-c3ccnc(N4CCn5c(cc6c5CC(C)(C)C6)C4=O)c3CO)cn(C)c2=O)nc1`, the call in experiment [1], in experiment [3], in experiment [7] and in experiment [4] was inactive.
